Source: PubChem BioAssay (Tox21)
Values joined by “and” are separate entries in the source; they are usually repeats but may differ in a detail not shown here. Identical values can stand only once. Inconclusive results are not listed. A call without a number means that no potency is given here. A structure can be active in one record and inactive in another. Active and inactive are the calls of the source. The call rests on the fitted dose curve; in most records, active means well fitted curve in the direction sought with a large enough effect in the repeat runs; inconclusive means weak or mixed curves; inactive means no such curve, though single readings can be large; an effect the other way counts as inactive or inconclusive.

Target: Cytochrome P450 2C19 (Homo sapiens) (UniProt P33261)
Test: Cytochrome P450 Family 2 Subfamily C Member 19 (CYP2C19) small molecule antagonists: luciferase reporter qHTS assay (AID 1671197); further: nearly all actives have a fitted effect of over 65% in size; further: potency means the concentration at half of the fitted maximal effect
Settings: P450-Glo CYP2C19 enzyme, luciferin luminescence, 1 h; series mostly up to 115 µM
Procedure, shortened: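 Inhibition of CYP2C19 was scored from loss of luminescence in a P450-Glo proluciferin substrate assay, NADPH-started and run 1 h at 37C, with ketoconazole as positive control.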

Chain of Cytochrome P450 2C19 (Homo sapiens) (P33261 whole entry, looked up): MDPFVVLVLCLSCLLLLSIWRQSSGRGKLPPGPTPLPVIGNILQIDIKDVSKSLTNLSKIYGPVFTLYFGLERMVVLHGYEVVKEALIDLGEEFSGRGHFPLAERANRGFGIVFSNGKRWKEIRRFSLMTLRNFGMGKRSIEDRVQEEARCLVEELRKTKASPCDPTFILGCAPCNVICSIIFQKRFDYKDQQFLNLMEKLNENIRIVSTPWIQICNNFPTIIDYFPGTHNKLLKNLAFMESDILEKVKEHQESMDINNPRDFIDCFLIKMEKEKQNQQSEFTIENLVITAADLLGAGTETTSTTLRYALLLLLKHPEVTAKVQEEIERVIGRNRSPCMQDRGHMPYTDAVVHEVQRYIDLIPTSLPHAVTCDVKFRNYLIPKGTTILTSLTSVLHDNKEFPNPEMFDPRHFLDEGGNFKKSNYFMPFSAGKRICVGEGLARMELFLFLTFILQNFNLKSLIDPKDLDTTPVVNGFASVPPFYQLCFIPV

| Structure (SMILES) | Potency |
| --- | --- |
| Cc1cccc(C)c1O | 72.1 µM (active) and inactive |
| N[C@@H](Cc1c[nH]c2ccccc12)C(=O)O | 31.8 µM (active) and inactive |
| CC(=O)/C=C/C1=C(C)CCCC1(C)C | 40.7 µM (active) and 39.9 µM (active) and 71 µM (active) |
| CC(C)(C)NCC(O)c1ccc(O)c(CO)c1 (configuration not stated) | inactive |
| CCCCCCCC(=O)OCC(O)CO (configuration not stated) | 79.6 µM (active) |
| CC1=NN(c2ccccc2)C(=O)C1 | 71.4 µM (active) and inactive |
| C1CNCCN1 | 82 µM (active) and inactive and 72.1 µM (active) |
| CO[C@H]1C=CO[C@@]2(C)Oc3c(C)c(O)c4c(O)c(c(/C=N/N5CCN(C)CC5)c(O)c4c3C2=O)NC(=O)/C(C)=C\C=C[C@H](C)[C@H](O)[C@@H](C)[C@@H](O)[C@@H](C)[C@H](OC(C)=O)[C@@H]1C | 35.8 µM (active) and 50.8 µM (active) and 9.77 µM (active) |
| C=CC(=O)NC(C)(C)CS(=O)(=O)O | inactive |
| C#C[C@]1(O)CC[C@H]2[C@@H]3CCC4=CC(=O)CC[C@@H]4[C@H]3CC[C@@]21CC | 2.83 µM (active) and 5.64 µM (active) and 2.45 µM (active) |
| CC(C)CC(C)CC(O)CC(C)C (configuration not stated) | inactive |
| CC(C)Cc1ccc(C(C)C(=O)O)cc1 (configuration not stated) | inactive |
| CN(C)Cc1cc(CN(C)C)c(O)c(CN(C)C)c1 | inactive |
| CCCCC/C(C=O)=C\c1ccccc1 | 35.6 µM (active) and 39.9 µM (active) and inactive |
| C=C(C)C(N)=O | inactive |
| NC(=O)c1ccc([N+](=O)[O-])cc1Cl | inactive |
| NC(N)=NC(N)=NCCc1ccccc1 | inactive |
| C#C[C@]1(O)CC[C@H]2[C@@H]3CCc4cc(O)ccc4[C@H]3CC[C@@]21C | 7.05 µM (active) and 10 µM (active) and 13.8 µM (active) |
| CC(=O)c1ccc(S(=O)(=O)NC(=O)NC2CCCCC2)cc1 | inactive |
| OCCCc1ccccc1 | 31.7 µM (active) and inactive |

Target: Cytochrome P450 2C9 (Homo sapiens) (UniProt P11712)
Test: Cytochrome P450 Family 2 Subfamily C Member 9 (CYP2C9) small molecule antagonists: luciferase reporter qHTS assay (AID 1671198); further: nearly all actives have a fitted effect of over 50% in size; further: potency means the concentration at half of the fitted maximal effect
Settings: P450-Glo CYP2C9 enzyme assay, luciferin luminescence; series mostly up to 115 µM
Procedure, shortened: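 P450-Glo proluciferin substrate with CYP2C9 enzyme; 10 min RT preincubation, then NADPH regeneration 1 h at 37C; luciferin detection reagent 20 min RT, luminescence in relative luminescence units.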

Chain of Cytochrome P450 2C9 (Homo sapiens) (P11712 whole entry, looked up): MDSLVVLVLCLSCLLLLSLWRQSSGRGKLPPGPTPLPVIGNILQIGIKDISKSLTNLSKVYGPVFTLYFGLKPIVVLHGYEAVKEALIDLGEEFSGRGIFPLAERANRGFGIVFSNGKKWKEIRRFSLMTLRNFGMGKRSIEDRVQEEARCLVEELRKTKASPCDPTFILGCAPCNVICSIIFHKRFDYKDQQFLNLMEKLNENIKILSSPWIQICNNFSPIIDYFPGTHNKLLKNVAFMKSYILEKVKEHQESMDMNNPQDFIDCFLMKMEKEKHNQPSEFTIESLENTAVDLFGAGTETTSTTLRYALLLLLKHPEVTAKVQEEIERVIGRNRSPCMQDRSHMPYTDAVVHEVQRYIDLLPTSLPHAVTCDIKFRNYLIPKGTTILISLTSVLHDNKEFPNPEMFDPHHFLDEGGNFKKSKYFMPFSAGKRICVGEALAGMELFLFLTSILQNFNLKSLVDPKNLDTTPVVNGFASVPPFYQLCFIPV

| Structure (SMILES) | Potency |
| --- | --- |
| N[C@@H](Cc1c[nH]c2ccccc12)C(=O)O | 71.1 µM (active) |
| CC(C)(C)NCC(O)c1ccc(O)c(CO)c1 (configuration not stated) | inactive |
| CCCCCCCC(=O)OCC(O)CO (configuration not stated) | inactive |
| CC1=NN(c2ccccc2)C(=O)C1 | 11.3 µM (active) and 11.2 µM (active) and 17.4 µM (active) |
| C1CNCCN1 | inactive |
| C=CC(=O)NC(C)(C)CS(=O)(=O)O | inactive |
| CC(C)CC(C)CC(O)CC(C)C (configuration not stated) | inactive |
| CN(C)Cc1cc(CN(C)C)c(O)c(CN(C)C)c1 | inactive |
| CCCCC/C(C=O)=C\c1ccccc1 | 39.9 µM (active) |
| NC(=O)c1ccc([N+](=O)[O-])cc1Cl | 71 µM (active) and inactive |
| CC(=O)c1ccc(S(=O)(=O)NC(=O)NC2CCCCC2)cc1 | 31.6 µM (active) and 31.7 µM (active) and 17.4 µM (active) |
| OCCCc1ccccc1 | inactive |

Target: Cytochrome P450 1A2 (Homo sapiens) (UniProt P05177)
Test: Cytochrome P450 Family 1 Subfamily A Member 2 (CYP1A2) small molecule antagonists: luciferase reporter qHTS assay (AID 1671199); further: nearly all actives have a fitted effect of over 50% in size; further: potency means the concentration at half of the fitted maximal effect
Settings: P450-Glo CYP1A2 enzyme, luciferin luminescence, 1 h; series mostly up to 115 µM
Procedure, shortened: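 Luminescence from luciferin formed by CYP1A2 from a proluciferin substrate, read 20 min after detection reagent. Compound was pre-incubated 10 min with enzyme-substrate, and reaction started with NADPH regeneration solution for 1 h at room temperature; furafylline control.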

Chain of Cytochrome P450 1A2 (Homo sapiens) (P05177 whole entry, looked up): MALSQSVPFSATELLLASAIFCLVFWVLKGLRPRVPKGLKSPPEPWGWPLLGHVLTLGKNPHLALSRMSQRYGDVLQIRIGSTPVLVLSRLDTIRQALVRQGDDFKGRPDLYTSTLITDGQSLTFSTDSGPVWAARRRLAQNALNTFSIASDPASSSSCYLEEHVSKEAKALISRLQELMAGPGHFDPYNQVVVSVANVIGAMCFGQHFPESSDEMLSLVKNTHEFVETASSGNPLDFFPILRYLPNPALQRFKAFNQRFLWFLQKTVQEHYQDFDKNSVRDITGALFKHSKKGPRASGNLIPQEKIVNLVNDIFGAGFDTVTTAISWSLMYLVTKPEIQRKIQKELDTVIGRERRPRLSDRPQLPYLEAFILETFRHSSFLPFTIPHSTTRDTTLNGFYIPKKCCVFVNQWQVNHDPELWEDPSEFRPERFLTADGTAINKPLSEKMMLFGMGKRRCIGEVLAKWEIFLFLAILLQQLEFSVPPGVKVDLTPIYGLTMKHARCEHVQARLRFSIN

| Structure (SMILES) | Potency |
| --- | --- |
| Cc1cccc(C)c1O | 36.1 µM (active) |
| CC(=O)/C=C/C1=C(C)CCCC1(C)C | inactive |
| C#C[C@]1(O)CC[C@H]2[C@@H]3CCC4=CC(=O)CC[C@@H]4[C@H]3CC[C@@]21CC | inactive |
| CC(C)Cc1ccc(C(C)C(=O)O)cc1 (configuration not stated) | inactive |
| C#C[C@]1(O)CC[C@H]2[C@@H]3CCc4cc(O)ccc4[C@H]3CC[C@@]21C | inactive and 17.4 µM (active) |

Target: Voltage-gated inwardly rectifying potassium channel KCNH2 (Homo sapiens) (UniProt Q12809)
Test: Human Ether-a-go-go-Related Gene (hERG) channel small molecule antagonists: fluorescence cell-based qHTS assay (AID 1671200);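 further: hERG-expressing U2OS cells given a thallium stimulus after FluxOR II dye loading; nearly all actives have a fitted effect of over 50% in size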
Settings: hERG-U2OS cells, FluxOR thallium flux fluorescence; series mostly up to 76.8 µM
Procedure, shortened: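 In this thallium-flux screen, overnight-cultured U2OS cells bearing the channel are dye-loaded in darkness for an hour, rested 10 min at room temperature, and then monitored kinetically at 480/540 nm for two minutes post-stimulus.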

Chain of Voltage-gated inwardly rectifying potassium channel KCNH2 (Homo sapiens) (Q12809 whole entry, looked up): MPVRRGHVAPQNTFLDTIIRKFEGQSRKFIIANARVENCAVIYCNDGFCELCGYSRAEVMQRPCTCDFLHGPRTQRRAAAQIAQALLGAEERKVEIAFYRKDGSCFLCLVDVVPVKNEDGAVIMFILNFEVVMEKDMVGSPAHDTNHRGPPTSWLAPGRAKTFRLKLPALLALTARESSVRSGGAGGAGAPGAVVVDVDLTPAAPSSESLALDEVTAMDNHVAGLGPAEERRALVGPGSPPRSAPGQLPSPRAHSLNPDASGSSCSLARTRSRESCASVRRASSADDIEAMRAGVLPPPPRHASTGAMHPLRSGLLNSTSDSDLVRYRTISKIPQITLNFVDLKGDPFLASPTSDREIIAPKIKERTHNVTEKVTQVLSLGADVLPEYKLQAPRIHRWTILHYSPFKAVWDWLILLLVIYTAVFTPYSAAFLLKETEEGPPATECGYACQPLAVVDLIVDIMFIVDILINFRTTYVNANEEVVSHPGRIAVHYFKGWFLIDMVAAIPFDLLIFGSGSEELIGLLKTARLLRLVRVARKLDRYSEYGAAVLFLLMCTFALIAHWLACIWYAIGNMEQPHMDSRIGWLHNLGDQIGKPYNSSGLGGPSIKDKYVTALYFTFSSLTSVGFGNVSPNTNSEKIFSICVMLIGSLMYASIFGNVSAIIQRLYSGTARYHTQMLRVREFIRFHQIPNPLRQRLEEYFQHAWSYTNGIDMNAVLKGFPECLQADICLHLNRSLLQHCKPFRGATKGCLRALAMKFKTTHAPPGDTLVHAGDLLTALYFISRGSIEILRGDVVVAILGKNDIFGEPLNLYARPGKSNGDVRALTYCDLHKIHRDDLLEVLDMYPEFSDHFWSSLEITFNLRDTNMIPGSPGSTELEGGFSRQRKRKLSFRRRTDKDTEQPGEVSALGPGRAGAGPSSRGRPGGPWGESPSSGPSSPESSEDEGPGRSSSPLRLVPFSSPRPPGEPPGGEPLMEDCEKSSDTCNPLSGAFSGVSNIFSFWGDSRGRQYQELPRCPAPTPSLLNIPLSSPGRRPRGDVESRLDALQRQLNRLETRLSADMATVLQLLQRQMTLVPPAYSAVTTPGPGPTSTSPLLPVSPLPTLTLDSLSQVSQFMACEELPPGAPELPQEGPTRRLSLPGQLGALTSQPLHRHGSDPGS

| Structure (SMILES) | Potency |
| --- | --- |
| Cc1cccc(C)c1O | inactive |
| N[C@@H](Cc1c[nH]c2ccccc12)C(=O)O | inactive |
| CC(=O)/C=C/C1=C(C)CCCC1(C)C | inactive |
| CC(C)(C)NCC(O)c1ccc(O)c(CO)c1 (configuration not stated) | inactive |
| CCCCCCCC(=O)OCC(O)CO (configuration not stated) | inactive |
| C[C@]12C[C@H](O)[C@H]3[C@@H](CCC4=CC(=O)CC[C@@]43C)[C@@H]1CC[C@@H]2C(=O)CO | inactive |
| CCc1cc(C(N)=S)ccn1 | inactive |
| CC1=NN(c2ccccc2)C(=O)C1 | inactive |
| C[C@]12CC[C@@H]3c4ccc(O)cc4CC[C@H]3[C@@H]1CCC2=O | inactive |
| C1CNCCN1 | inactive |
| NC(=O)NO | inactive |
| CO[C@H]1C=CO[C@@]2(C)Oc3c(C)c(O)c4c(O)c(c(/C=N/N5CCN(C)CC5)c(O)c4c3C2=O)NC(=O)/C(C)=C\C=C[C@H](C)[C@H](O)[C@@H](C)[C@@H](O)[C@@H](C)[C@H](OC(C)=O)[C@@H]1C | inactive |
| Cn1cnc2c1c(=O)[nH]c(=O)n2C | inactive |
| C=CC(=O)NC(C)(C)CS(=O)(=O)O | inactive |
| CC(C)=CCC/C(C)=C/CO | inactive |
| C#C[C@]1(O)CC[C@H]2[C@@H]3CCC4=CC(=O)CC[C@@H]4[C@H]3CC[C@@]21CC | inactive |
| CC(C)CC(C)CC(O)CC(C)C (configuration not stated) | inactive |
| CC(C)Cc1ccc(C(C)C(=O)O)cc1 (configuration not stated) | inactive |
| CN(C)Cc1cc(CN(C)C)c(O)c(CN(C)C)c1 | inactive |
| CCCCC/C(C=O)=C\c1ccccc1 | inactive |
| C=C(C)C(N)=O | inactive |
| NC(=O)c1ccc([N+](=O)[O-])cc1Cl | inactive |
| Cc1c(N(C)CS(=O)(=O)O)c(=O)n(-c2ccccc2)n1C | inactive |
| NC(N)=NC(N)=NCCc1ccccc1 | inactive |
| C[C@]12C=CC(=O)C=C1CC[C@@H]1[C@@H]2C(=O)C[C@@]2(C)[C@H]1CC[C@]2(O)C(=O)CO | inactive |
| C#C[C@]1(O)CC[C@H]2[C@@H]3CCc4cc(O)ccc4[C@H]3CC[C@@]21C | inactive |
| CC(=O)c1ccc(S(=O)(=O)NC(=O)NC2CCCCC2)cc1 | inactive |
| OCCCc1ccccc1 | inactive |
| CCn1cc(C(=O)O)c(=O)c2ccc(C)nc21 | inactive |
| CCOC(=O)C(C)(C)Oc1ccc(Cl)cc1 | inactive |
